Experimental data taken from PubChem BioAssay AID485270 (The Scripps Research Institute Molecular Screening Center, 2010).
In all, about 330,000 compounds went through this assay and about 5,800 (1.8%) were called active. No stated cut-off is given here; in the data, active means inhibition mostly above about 38% (no sharp cut-off); inactive means mostly below about 40%. The sample as a whole holds a higher share of actives than the screen did.

The compounds below were run against Orexin/Hypocretin receptor type 1 (Homo sapiens) (UniProt O43613) (assay: blocks the human orexin 1 receptor (AID 485270;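 further: 0% = agonist challenge alone and 100% = reference antagonist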)). Details: OX1R-expressing cells, FRET antagonist read-out; at 6.6 µM; active compounds read high.
Orexin/Hypocretin receptor type 1 (Homo sapiens), sequence (O43613 whole entry, looked up): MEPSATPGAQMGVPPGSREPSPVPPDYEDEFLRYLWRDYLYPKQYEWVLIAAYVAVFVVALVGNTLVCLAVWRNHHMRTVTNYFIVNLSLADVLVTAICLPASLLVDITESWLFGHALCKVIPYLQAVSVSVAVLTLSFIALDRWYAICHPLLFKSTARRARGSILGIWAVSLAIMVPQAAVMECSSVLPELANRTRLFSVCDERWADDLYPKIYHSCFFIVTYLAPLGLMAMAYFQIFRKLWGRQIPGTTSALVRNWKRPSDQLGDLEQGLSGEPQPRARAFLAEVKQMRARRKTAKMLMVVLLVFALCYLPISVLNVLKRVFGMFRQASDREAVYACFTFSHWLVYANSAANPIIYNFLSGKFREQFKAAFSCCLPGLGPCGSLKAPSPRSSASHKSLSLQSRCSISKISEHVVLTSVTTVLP

inhibition, inactive:
Cc1c(C#N)c2ncn(CC#N)c(=O)c2n1-c1ccccc1 16.1%
Cn1c(N)c(C(=O)COC(=O)c2cnc(Cl)c(Cl)c2)c(=O)n(C)c1=O 6.46%
COc1ccc(CNC(=O)c2c(C)cc(=O)oc2C)cc1OC 8.87%
CCOc1ccc(N2CC(C(=O)NCc3ccccn3)CC2=O)cc1 (stereo not drawn) 13.1%
Cc1ccc2nsnc2c1S(=O)(=O)N1CCCC1C(=O)O (stereo not drawn) 30.4%
CCOC(=O)CCCCCC(=O)Nc1ccc2c(c1)CC(=O)N([C@@H](C)CO)C[C@H](C)[C@@H](CN(C)Cc1ccccc1)O2 0.83%
CCOC(=O)c1c(NC(=O)C2CCN(S(=O)(=O)c3ccc(Cl)cc3)CC2)sc2c1CCCC2 6.08%
COc1cc(C(=S)N2CCOCC2)cc(OC)c1OC(=O)c1cc([N+](=O)[O-])cc([N+](=O)[O-])c1 66.5%
Nn1c(SCC(=O)NC2CCCc3ccccc32)nnc1C1CC1 (stereo not drawn) 8.92%
O=C(NCc1ccco1)C1CCCN(S(=O)(=O)c2cnc[nH]2)C1 (stereo not drawn) 6.51%
CCOC(=O)Cc1ncccc1C(=O)Nc1ccc(OC)cc1 25.1%
CC(C)(C)OC(=O)C1=C(CO)CS[C@@H]2[C@H](NC(=O)Cc3ccccc3)C(=O)N12 17.7%
CCOc1ccccc1OCC(=O)Nc1ccccc1C(=O)NC1CC1 9.29%
O=C(NCc1ccco1)C1CCCN(S(=O)(=O)c2ccccc2)C1 (stereo not drawn) 22.4%
CC(=O)NC(Cc1c[nH]c2ccccc12)C(=O)O (stereo not drawn) 11.3%
O=C(N/N=C/c1ccc(Cl)c(Cl)c1)c1ccc2nc[nH]c2c1 31.8%
CN(CC(=O)O)C(=O)c1ccccc1 11.7%
COc1cccc(C(=O)NNC(=O)c2cccc(F)c2)c1 -10.7%
Cc1ccc2cc(CCNC(=O)c3c(-c4ccccc4Cl)noc3C)c(=O)[nH]c2c1 6.94%
O=C(C[C@H]1C/C=C\C[C@@H](NC(=O)OCC2c3ccccc3-c3ccccc32)C(=O)O[C@@H](c2ccccc2)CNC1=O)N[C@H](CO)Cc1ccccc1 6.4%
CN1CCN(CC(=O)Nc2cccc([N+](=O)[O-])c2)CC1 28%
CC(C)(C)OC(=O)CNC(=O)c1[nH]cnc1C(=O)N[C@@H](CCCCN)C(=O)OC(C)(C)C 10.9%
Cc1ccc(NC(=S)N2CCCC(c3ccccc3)=N2)cc1 14.4%
COc1ccccc1/C=N/Nc1nc(C)c(C(C)=O)s1 13.4%
COc1ccc(NS(=O)(=O)c2cc(NC(=O)c3ccc(S(=O)(=O)N(C)C)cc3)ccc2N2CCOCC2)cc1 6.2%
CC1CCCCC1NC(=O)CCS(=O)(=O)c1ccc2c(c1)NC(=O)CO2 (stereo not drawn) -0.2%
CN(CC(=O)O)S(=O)(=O)c1ccc2oc3ccccc3c2c1 7.24%
CNC(=O)CN1C(=O)NC(c2ccccc2)(c2ccccc2)C1=O 27%
C=CC[C@@H](CC(=O)N[C@H](CO)Cc1ccccc1)C(=O)N[C@H](C)COC(=O)[C@@H](CC=C)Cc1ccc(F)cc1 20.2%
O=C1CCC/C=C/C[C@@H](CC(=O)N(CCO)Cc2ccccc2)C(=O)NC[C@H](c2ccccc2)O1 2.58%
CC(C)OC(=O)c1c(NC(=O)c2ccco2)sc2c1CCCC2 12.4%
Cc1onc(-c2ccccc2Cl)c1C(=O)OCC(=O)c1ccccc1 21.4%
O=C(c1cnccn1)N1CCN(S(=O)(=O)c2cccc(Cl)c2)CC1 4.72%
COc1ccc(C(=O)NCC(=O)N/N=C/c2ccc([N+](=O)[O-])o2)cc1OC 40%
COc1ccc(CN(Cc2ccc(OC)cc2)C(=O)c2cccs2)cc1 5.1%
O=C(CCN1CCCCC1)N=Nc1c(O)[nH]c2ccccc12 22.5%
Cc1cc(CNC(=O)c2cccc([N+](=O)[O-])c2)c2ccccc2n1 58.6%
Cc1cc(NC(=O)c2cccc(N3C(=O)CCC3=O)c2)no1 11.9%
COCCN(Cc1nc(-c2ccc(C(F)(F)F)cc2)no1)C(C)C -2.95%
C[C@H]1CN([C@@H](C)CO)C(=O)Cc2cc(NS(C)(=O)=O)ccc2O[C@@H]1CN(C)CC1CC1 1.83%
COC(=O)c1ccc(NC(=O)Nc2ccc(C)cc2)cc1 15.3%
CC[C@]12c3[nH]c4ccc(Cl)cc4c3CCN1C(=O)[C@@H](CC(=O)NCCCOC)C[C@@H]2C(=O)N1CCN(C(=O)c2ccco2)CC1 1.35%
C=CC[C@@H](CC(=O)NCCO)C(=O)N[C@H](C)COC(=O)[C@@H](CC=C)CC(=O)OC(C)(C)C 5%
Cc1ccc(NC(=O)C2CC2)cc1S(=O)(=O)N1CCOCC1 5.49%
Cc1ccc(S(=O)(=O)N(CC(=O)N2CCc3ccccc3C2)c2cccc(Cl)c2)cc1 40%
Cc1cc(NC(=O)CN2C(=O)NC(CC(C)C)C2=O)no1 (stereo not drawn) 4.3%
CC(NS(=O)(=O)c1ccc(OCC(=O)N2CCCC2)cc1)c1ccccc1 (stereo not drawn) 2.37%
CC(Sc1nncn1C)C(=O)NCCC1=CCCCC1 (stereo not drawn) 5.26%
CS(=O)(=O)c1ccccc1C(=O)Nc1ccc2sccc2c1 11.8%
Cc1csc2nc(COC(=O)c3cccc(N(C)C)c3)cc(=O)n12 13.4%
Cc1noc(C)c1NC(=O)Nc1cccc2c1O[C@H](CN(C)C(=O)Nc1ccccc1)[C@@H](C)CN([C@H](C)CO)C2=O 6.95%
O=C(/C=C/c1ccco1)Nc1ccc(Oc2ccccc2)cc1 62.7%
CSCCC1NC(=O)N(CC(=O)Nc2cccc(S(=O)(=O)N3CCCCCC3)c2)C1=O (stereo not drawn) 12.6%
COc1cc(NC(=O)c2[nH]cnc2C(N)=O)cc(C(=O)Nc2cccc(C(F)(F)F)c2)c1 33.6%
COc1ccc(CCC(=O)N2CCN(S(=O)(=O)c3ccc(OC)cc3)CC2)cc1 3.59%
O=C1COc2ccc(C(=O)COC(=O)c3ccccc3Cl)cc2N1 8.89%
Cc1nc(-c2ccc([N+](=O)[O-])cc2)c(-c2ccccc2)o1 5.07%
O=C(O)C1CCCCC1C(=O)N1CCN(S(=O)(=O)c2ccc(F)cc2)CC1 (stereo not drawn) 7.06%
Cc1ccc2c(c1)C1C[N+](C)(CC(=O)c3ccccc3)CCC1N2C(=O)c1ccccc1Cl (stereo not drawn) 7.24%
CCc1nnc(NC(=O)CSCc2cc(=O)n3cc(C)sc3n2)s1 8.1%
CN1C(=O)[C@H]2[C@@H](/C=C/c3ccccc3)N3C(=O)CN(Cc4ccc(-c5ccccc5)cc4)C(=O)[C@@]3(C)[C@H]2C1=O -0.45%
CN1CCN(C(=O)c2ccc(-c3ccc(Br)cc3)o2)CC1 8.86%
COc1cc(NC(=O)COC(=O)c2cc(S(=O)(=O)N3CCOCC3)ccc2F)cc(OC)c1 15.3%
COc1ccc(CNC(=O)COC(=O)c2sccc2C)cc1OC 3.49%
Cc1ccc(S(=O)(=O)N2C[C@@H]3CCCC[C@@H]3[C@@H](C)[C@H]2c2cn(Cc3ccccc3)c3ccc(F)cc23)cc1 3.67%
COc1ccc(Cl)cc1NC(=O)[C@@H]1CCCN1C(=O)c1cccs1 1.43%
O=C(NN=C1CCC(=NNC(=O)c2cccnc2)CC1)c1cccnc1 1.73%

inhibition, active:
COc1ccc(OC)c(NC(=O)CN(C)CCOc2ccc(Br)cc2)c1 38.8%
COc1ccc2[nH]c(=O)c(CNc3ccc(C)c(C)c3)cc2c1 108%
O=C(COC(=O)c1ccccn1)NNC(=O)c1ccc([N+](=O)[O-])cc1 57.2%
CCn1c(=N)c(C(=O)NCCCOC)cc2c(=O)n3cccc(C)c3nc21 141%
Cc1ccc2cccc(O)c2[n+]1[O-] 53.1%
COC(=O)CNC(=O)c1ccc2c(c1)S(=O)(=O)c1ccccc1C2=O 172%
COc1ccc(NC(=O)CSc2nnc(-c3cccs3)n2Cc2ccco2)cc1OC 41.6%
O=C(Nc1nnc(-c2ccccc2)o1)c1cc(-c2cccs2)nc2ccccc12 88.8%
CCC(=O)N(C)C(c1ccccc1Cl)c1nnnn1-c1c(C)cccc1C (stereo not drawn) 74.2%
O=C(N/N=C/c1cc(Cl)cc([N+](=O)[O-])c1O)C(O)(c1ccccc1)c1ccccc1 54.6%
CC(=O)c1c(C)[nH]c(C(=O)COC(=O)c2cccc(S(=O)(=O)N(C)c3ccccc3)c2)c1C 69.6%
CCOC(=O)Cn1c(O)c(N=NC(=O)CNC(=O)Cc2ccccc2)c2ccccc21 38.3%
Cc1ccc(Nc2nc(CSc3nnnn3-c3ccccc3)cc(=O)[nH]2)cc1 81.8%
CC(=O)Oc1ccccc1C(=O)Nc1ncc([N+](=O)[O-])s1 86%
Cc1ccnc(Nc2nc3ccccc3s2)n1 55.2%
CCN(CC)CCN1C(=O)C(=O)/C(=C(/O)c2ccc(OC)c(OC)c2)C1c1ccccn1 (stereo not drawn) 51.5%
CCC(=C/c1sc2ccc3ccccc3c2[n+]1C)/C=C1\Sc2ccc3ccccc3c2N1C 42.8%
CCCCN(CC)C(=O)C1CCCN(S(=O)(=O)c2cccc3nsnc23)C1 (stereo not drawn) 39.7%
O=C1c2ccccc2C(=O)c2c1cccc2N1CCN(CCO)CC1 56.4%
COc1cccc(/C=N/Nc2cc(C)nc(-c3ccccc3O)n2)c1O 107%
Cc1ccc(S(=O)(=O)N2[C@@H](c3ccccc3F)C(C(=O)O)=CC[C@H]2c2ccc(Cl)cc2)cc1 64.8%
